According to PubChem BioAssay (Tox21):
Where “and” joins values, the source holds several entries; their conditions need not be identical. Equal values may be shown once. Results filed as inconclusive are left out. A number with no mark means an inactive call. Calls of active or inactive are those of the source. Calls follow the shape of the dose curve; as a rule, active = well fitted inhibition curve with a large enough effect in the repeat runs; inconclusive = weak or mixed curves; inactive = flat fitted curve, though single readings scatter.

target: Luciferin 4-monooxygenase (Photinus pyralis) (UniProt P08659); assay: qHTS assay to identify small molecule inhibitors of firefly luciferase (AID 1224835); also: nearly all actives have a fitted effect of over 25% in size; conditions: purified P. pyralis luciferase, luminescence inhibition; series mostly up to 115 µM; activity change, negative = inhibition: at the top concentration
Sequence (P08659 whole entry, looked up): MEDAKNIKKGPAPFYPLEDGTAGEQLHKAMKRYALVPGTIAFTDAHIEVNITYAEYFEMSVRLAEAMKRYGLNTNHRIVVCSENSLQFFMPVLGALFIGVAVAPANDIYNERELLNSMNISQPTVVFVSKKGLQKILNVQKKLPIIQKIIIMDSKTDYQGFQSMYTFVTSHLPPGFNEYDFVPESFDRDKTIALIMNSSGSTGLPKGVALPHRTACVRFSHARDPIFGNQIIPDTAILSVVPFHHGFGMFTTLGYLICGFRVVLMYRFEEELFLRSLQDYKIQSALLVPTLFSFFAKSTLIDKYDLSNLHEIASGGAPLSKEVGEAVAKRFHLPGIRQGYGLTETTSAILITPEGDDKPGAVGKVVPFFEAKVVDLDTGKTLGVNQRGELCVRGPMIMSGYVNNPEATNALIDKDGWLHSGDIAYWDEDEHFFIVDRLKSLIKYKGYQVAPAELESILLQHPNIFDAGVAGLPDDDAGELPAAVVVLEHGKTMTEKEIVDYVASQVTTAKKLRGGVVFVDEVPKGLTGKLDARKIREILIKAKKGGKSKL
Text: U.S. Tox21 Program National Center for Advancing Translational Sciences [NCATS] NIH Chemical Genomics Center [NCGC] U.S. Environmental Protection Agency [EPA] National Institutes of Environmental Health Sciences [NIEHS] National Toxicology Program [NTP] U.S. Food and Drug Administration [FDA] Tox21 Assay Overview: Firefly (Photinus pyralis) luciferase is one of the most commonly used transcriptional reporters. Firefly luciferase reporter-gene assays are generally considered one of the most sensitive assay types (Wood, 1995; Wood, 1998). However, it was initially observed, in 1991, by Thompson et al., that compounds that resemble the substrates of firefly luciferase (FLuc) can act as competitive inhibitors of the enzyme, and that these compounds, upon interaction with luciferase in the cell, can actually stabilize the protein and increase its half-life. Previous profiling work by other groups to determine the prevalence of compounds that affect FLuc enzymatic activity (PubChem AID 411) identified that ~3% of the MLSMR library (then at ~72K) inhibited FLuc. […] Thus the Tox21 10K library is profiled for activity against FLuc using a biochemical assay of purified FLuc and KM concentrations of FLuc substrates (D-luciferin and ATP).
These assay plates were then treated with 23nL of compound or DMSO using a Kalypsys pin tool, which allows for delivery of a 6-point interplate titration of each compound to the assay plate (quantitative HTS.) 1 uL of firefly luciferase mix (containing 50 mM Tris acetate, pH 7.6, 0.04 uM P. pyralis luciferase, 0.01% Tween, 0.05% BSA and dH2O) was then delivered by FRD to each well. Luciferase activity was then measured using a ViewLux CCD imager.
% is scaled to controls: 0 for no effect and ±100 for the full control effect; potency is read from the fitted curve at half-maximal effect.

| Structure (SMILES) | activity change, negative = inhibition | Potency |
| --- | --- | --- |
| N[C@H](C(=O)O)c1ccc(O)cc1 | -0.257% [at 23.6 µM] |  |
| CC(=O)CC(C)C | -1.79% |  |
| COC(=O)c1c(Cl)c(Cl)c(C(=O)OC)c(Cl)c1Cl |  | inactive |
| NCCCNCCSP(=O)(O)O | 0.729% [at 10.5 µM] |  |
| Cc1c(NC(C)C)c(=O)n(-c2ccccc2)n1C | 0.188% [at 52.9 µM] |  |
| CCCCCCCCS(=O)(=O)Cl | -10.1% |  |
| OC[C@]1(O)OC[C@@H](O)[C@H](O)[C@@H]1O |  | inactive |
| C[N+](C)(C)CC(O)CC(=O)[O-] (stereo not given) | -1.22% [at 52.9 µM] |  |
| CCOC(=O)CCC(C)=O | 0.403% |  |
| C=C(C)CS(=O)(=O)O | -0.552% |  |
| CC(=O)OCC(CCn1cnc2cnc(N)nc21)COC(C)=O | -1.83% [at 52.9 µM] |  |
| CCO[Si](CCC1CCC2OC2C1)(OCC)OCC (stereo not given) | 10.8% |  |
| N#Cc1ccc(C2CCCc3cncn32)cc1 (stereo not given) | -1% [at 52.9 µM] |  |
| NC(=O)COCCN1CCN(C(c2ccccc2)c2ccc(Cl)cc2)CC1 (stereo not given) | -7.69% [at 52.9 µM] |  |
| Nc1cc(=O)[nH]c(N)n1 | -0.0071% [at 52.9 µM] |  |
| c1cnc(N2CCN(Cc3ccc4c(c3)OCO4)CC2)nc1 | 0.397% [at 52.9 µM] |  |
| CC(C)(C)c1ccc(O)c(O)c1 |  | 32.8 µM (active) and 22.4 µM (active) |
| OC(CCN1CCCCC1)(c1ccccc1)C1CC2C=CC1C2 (stereo not given) | -0.328% [at 52.9 µM] |  |
| CC(C)(O)C#CC(C)(C)O | 5.42% |  |
| CC(C(=O)O)c1ccc(CC2CCCC2=O)cc1 (stereo not given) | 1.79% [at 52.9 µM] |  |

| Structure (SMILES) | activity change, negative = inhibition | Potency |
| --- | --- | --- |
| N[C@@H](C(=O)N[C@@H]1C(=O)N2C(C(=O)O)=C(Cl)CS[C@H]12)c1ccccc1 | -5.09% [at 10.5 µM] |  |
| C=C[Si](OC(=C)C)(OC(=C)C)OC(=C)C | 0.963% |  |
| CCCc1cc(C(N)=S)ccn1 | -0.245% [at 52.9 µM] |  |
| C[C@@H]1CCN(C(=O)[C@H](CCCN=C(N)N)NS(=O)(=O)c2cccc3c2NC[C@H](C)C3)[C@@H](C(=O)O)C1 | 0.507% [at 52.9 µM] |  |
| CCO/C([O-])=N/c1c[n+](N2CCOCC2)no1 | -6.46% [at 52.9 µM] |  |
| CCN1CCC[C@H]1CNC(=O)c1cc(S(N)(=O)=O)ccc1OC | -0.963% [at 52.9 µM] |  |
| CCCCC(CC)COC(=O)c1ccccc1O (stereo not given) | 0.101% [at 52.9 µM] |  |
| CCC(C)C1CCCCC1=O (stereo not given) | 5.71% |  |
| Cc1cnc(NS(=O)(=O)c2ccc(N)cc2)nc1 | 0.194% [at 52.9 µM] |  |
| OCCCC1CCCCC1 | -3.12% |  |
| CCOC(=O)Nc1ccc(NCc2ccc(F)cc2)nc1N | -7.91% [at 52.9 µM] |  |
| CC(=O)Nc1ccc(S(N)(=O)=O)cc1 | -0.566% |  |
| COc1nc(N)nc2c1ncn2[C@@H]1O[C@H](CO)[C@@H](O)[C@@H]1O | -0.683% [at 52.9 µM] |  |
| CCCCNC(=O)NCCCC | -0.932% |  |
| CCN1CCC[C@H]1CNC(=O)c1c(O)c(Cl)cc(Cl)c1OC | 0.944% [at 52.9 µM] |  |
| CC(C[N+](C)(C)C)OC(N)=O (stereo not given) | -1.36% [at 52.9 µM] |  |
| CCC(=O)OC(C)c1ccccc1 (stereo not given) | -0.64% |  |
| CCn1ccnc1CC1COc2ccccc2O1 (stereo not given) | 0.892% [at 52.9 µM] |  |
| COC(=O)c1cc(C(=O)OC)cc(S(=O)(=O)O)c1 | 0.945% |  |
| CN(C)CCCSc1ccccc1NC(=O)/C=C/c1ccccc1 | 2.63% [at 52.9 µM] |  |
